This note sets out measurements from patent US20040110161, “Method for detecting mutations in nucleotide sequences” (published 2004).

The labels stand for the following.
T1: MutS (Cy5-labeled) (Escherichia coli, UniProt P23909 P23909:1-853)
T1 sequence: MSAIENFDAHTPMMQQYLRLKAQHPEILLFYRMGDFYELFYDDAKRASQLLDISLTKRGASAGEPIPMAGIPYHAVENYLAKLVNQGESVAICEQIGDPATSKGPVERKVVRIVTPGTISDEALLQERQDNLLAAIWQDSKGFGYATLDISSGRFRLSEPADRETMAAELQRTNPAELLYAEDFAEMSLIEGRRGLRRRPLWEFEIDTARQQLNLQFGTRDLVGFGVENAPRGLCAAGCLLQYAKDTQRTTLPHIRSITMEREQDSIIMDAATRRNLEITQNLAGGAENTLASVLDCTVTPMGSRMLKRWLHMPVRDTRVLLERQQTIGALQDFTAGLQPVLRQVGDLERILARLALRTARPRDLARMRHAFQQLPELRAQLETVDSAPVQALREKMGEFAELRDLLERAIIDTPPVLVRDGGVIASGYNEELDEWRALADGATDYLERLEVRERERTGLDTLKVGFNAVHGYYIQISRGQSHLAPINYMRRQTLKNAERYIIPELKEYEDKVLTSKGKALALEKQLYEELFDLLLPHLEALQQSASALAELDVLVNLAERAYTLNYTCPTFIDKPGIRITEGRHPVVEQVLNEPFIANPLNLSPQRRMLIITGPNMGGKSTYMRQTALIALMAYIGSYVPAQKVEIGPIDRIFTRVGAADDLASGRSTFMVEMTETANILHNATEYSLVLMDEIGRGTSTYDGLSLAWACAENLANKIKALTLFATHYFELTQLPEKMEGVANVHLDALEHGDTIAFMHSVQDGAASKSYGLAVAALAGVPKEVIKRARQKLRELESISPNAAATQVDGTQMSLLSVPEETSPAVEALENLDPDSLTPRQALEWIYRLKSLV

B1: Met AT (dsDNA)
DNA 1: AACTATAGTATTCTTTATCATACATGTCTCTGGCAAGAC
DNA 2: TGGTCTTGCCAGAGACATGTATGATAAAGAATACTATAG
B2: Brc AT (dsDNA)
DNA 1: AAATGTTATTACGGCTAATTGTGCTCACTGTACTTGGAA
DNA 2: CATTCCAAGTACAGTGAGCACAATTAGCCGTAATAACAT
B3: p53 AT (dsDNA)
DNA 1: AAAGTTCCTGCATGGGCGGCATGAACCGGAGGCCCATC
DNA 2: AGGATGGGCCTCCGGTTCATGCCGCCCATGCAGGAACT
B4: bcl AT (dsDNA)
DNA 1: AAGGTCGCGGGATGCGGCTGGATGGGGCGTGTGCCCGGG
DNA 2: AGCCCGGGCACACGCCCCATCCAGCCGCATCCCGCGACC
B5: APC AT (dsDNA)
DNA 1: AAGATCTTCAGCTGACCTAGTTCCAATCTTTTCTTTTAT
DNA 2: AAATAAAAGAAAAGATTGGAACTAGGTCAGCTGAAGATC
B6: Rb AT (dsDNA)
DNA 1: AAATAAGATCAAATAAAGGTGAATCTGAGAGCCATGCAA
DNA 2: CCTTGCATGGCTCTCAGATTCACCTTTATTTGATCTTAT
B7: MSH AT (dsDNA)
DNA 1: AACCTTTCTCCAAAATGGCTGGTCGTACATATGGAACAG
DNA 2: ACCTGTTCCATATGTACGACCAGCCATTTTGGAGAAAGG

This experiment has as its target T1, MutS (Cy5-labeled). The experiment is described as follows: agarose chip. The conditions noted are these: tags: Cy5 nonspecific amine label; also Gene Check unlabeled in EMSA; label: 5'-biotin, 5'-Cy3. A general note: Mobility shift assays separate free from complexed probe on a gel.
Take B1: the binding signal worked out at 46.3 fluorescence units. Then B2, with 52.4 fluorescence units; and B3, with 48.7 fluorescence units; and B4, with 51.2 fluorescence units. With B5 the figure was 40.5 fluorescence units; with B6, 59.6 fluorescence units; with B7, 45.9 fluorescence units.
